Data: ChEMBL document CHEMBL3988442, “University of Dundee, Small-Polar-MMV Screening Library” (2021)
For some of these results: Measured potencies and affinities stand elsewhere.

How the values were obtained:
Parameters in all cases: scale not given: direction of the effect not stated beside the values
[1] = target: Protein translocase subunit SecA (Escherichia coli (strain K12)) (UniProt P10408); experiment: Assay to Identify E. coli SecA ATPase Inhibitors; format: functional; conditions: 30 µM
Sequence of Protein translocase subunit SecA (Escherichia coli (strain K12)) (P10408 whole entry): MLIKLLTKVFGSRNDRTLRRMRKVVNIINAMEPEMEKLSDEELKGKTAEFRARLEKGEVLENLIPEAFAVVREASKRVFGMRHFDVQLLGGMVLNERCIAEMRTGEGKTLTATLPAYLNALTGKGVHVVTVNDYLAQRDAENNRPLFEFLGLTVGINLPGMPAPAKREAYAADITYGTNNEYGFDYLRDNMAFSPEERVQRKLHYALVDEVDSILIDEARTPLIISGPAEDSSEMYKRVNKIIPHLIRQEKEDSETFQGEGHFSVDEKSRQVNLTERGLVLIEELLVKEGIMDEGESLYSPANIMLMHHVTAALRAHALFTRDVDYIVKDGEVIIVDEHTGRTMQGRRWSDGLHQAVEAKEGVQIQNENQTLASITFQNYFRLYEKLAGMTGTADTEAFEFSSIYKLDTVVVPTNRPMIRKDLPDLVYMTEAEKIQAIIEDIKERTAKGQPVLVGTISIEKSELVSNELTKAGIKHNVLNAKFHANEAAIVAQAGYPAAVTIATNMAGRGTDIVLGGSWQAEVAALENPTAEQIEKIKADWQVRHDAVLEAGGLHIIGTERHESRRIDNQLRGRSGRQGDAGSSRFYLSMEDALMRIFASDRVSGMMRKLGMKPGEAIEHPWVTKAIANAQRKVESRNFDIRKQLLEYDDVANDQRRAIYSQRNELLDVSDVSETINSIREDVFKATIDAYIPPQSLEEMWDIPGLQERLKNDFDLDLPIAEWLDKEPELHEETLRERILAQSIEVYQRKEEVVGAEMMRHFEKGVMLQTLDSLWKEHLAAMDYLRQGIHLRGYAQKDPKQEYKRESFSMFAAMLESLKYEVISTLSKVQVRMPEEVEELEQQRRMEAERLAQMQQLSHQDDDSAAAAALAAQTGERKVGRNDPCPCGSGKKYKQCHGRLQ

[2] = target: T1, Ubiquitin-activating enzyme e1, putative (Leishmania donovani (strain BPK282A1)) (UniProt E9BSI1); experiment: Leishmania donovani Ubiquitin Activating Enzyme (LdE1); format: functional; conditions: 30 µM
T1 sequence (whole entry): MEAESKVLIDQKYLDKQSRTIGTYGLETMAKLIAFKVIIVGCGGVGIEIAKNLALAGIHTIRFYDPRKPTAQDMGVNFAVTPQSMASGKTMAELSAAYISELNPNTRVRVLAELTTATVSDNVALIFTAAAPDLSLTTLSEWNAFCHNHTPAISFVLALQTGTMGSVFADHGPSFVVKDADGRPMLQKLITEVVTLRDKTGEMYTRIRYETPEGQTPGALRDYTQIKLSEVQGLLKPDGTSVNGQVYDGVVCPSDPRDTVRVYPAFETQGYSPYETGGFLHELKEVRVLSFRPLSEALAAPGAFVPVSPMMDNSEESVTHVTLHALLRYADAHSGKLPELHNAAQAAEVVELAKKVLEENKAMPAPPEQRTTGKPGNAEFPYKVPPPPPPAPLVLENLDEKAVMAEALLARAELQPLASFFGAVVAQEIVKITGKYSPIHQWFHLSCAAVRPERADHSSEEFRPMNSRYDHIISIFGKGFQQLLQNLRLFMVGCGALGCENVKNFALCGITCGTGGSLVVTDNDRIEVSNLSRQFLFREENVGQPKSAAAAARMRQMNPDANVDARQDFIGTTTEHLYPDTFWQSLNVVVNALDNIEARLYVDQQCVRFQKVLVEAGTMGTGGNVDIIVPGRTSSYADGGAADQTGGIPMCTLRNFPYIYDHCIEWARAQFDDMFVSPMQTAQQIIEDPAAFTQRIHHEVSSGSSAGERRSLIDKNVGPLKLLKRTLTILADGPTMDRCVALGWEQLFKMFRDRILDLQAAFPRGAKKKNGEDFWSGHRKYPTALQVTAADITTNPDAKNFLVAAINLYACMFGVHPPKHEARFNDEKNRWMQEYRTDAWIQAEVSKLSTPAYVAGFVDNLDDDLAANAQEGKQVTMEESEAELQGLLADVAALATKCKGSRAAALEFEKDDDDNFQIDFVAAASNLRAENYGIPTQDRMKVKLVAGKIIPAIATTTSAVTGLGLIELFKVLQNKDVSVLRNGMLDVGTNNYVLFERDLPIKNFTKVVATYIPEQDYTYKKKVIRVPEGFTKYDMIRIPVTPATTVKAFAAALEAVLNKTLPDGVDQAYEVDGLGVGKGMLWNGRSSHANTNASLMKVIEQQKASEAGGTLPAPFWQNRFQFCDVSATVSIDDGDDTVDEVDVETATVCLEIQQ

[3] = target: AMP-activated protein kinase, AMPK (Homo sapiens) (UniProt P54646+O43741+P54619+Q9UGJ0+Q9Y478+Q13131+Q9UGI9); experiment: AMP-dependent Kinase enzyme assay. An in vitro enzyme assay that detects ADP turnover that is directly proportional to AMPK activity. This uses naive AMPK that is activated during the assay with MK-8722; format: functional; conditions: 30 µM
[4] = target: Sialic acid-binding Ig-like lectin 9 (Homo sapiens) (UniProt Q9Y336); experiment: Hs-Siglec9 ALPHAscreen SOP 20170721; conditions: 10 µM
Sequence of Sialic acid-binding Ig-like lectin 9 (Homo sapiens) (Q9Y336 whole entry): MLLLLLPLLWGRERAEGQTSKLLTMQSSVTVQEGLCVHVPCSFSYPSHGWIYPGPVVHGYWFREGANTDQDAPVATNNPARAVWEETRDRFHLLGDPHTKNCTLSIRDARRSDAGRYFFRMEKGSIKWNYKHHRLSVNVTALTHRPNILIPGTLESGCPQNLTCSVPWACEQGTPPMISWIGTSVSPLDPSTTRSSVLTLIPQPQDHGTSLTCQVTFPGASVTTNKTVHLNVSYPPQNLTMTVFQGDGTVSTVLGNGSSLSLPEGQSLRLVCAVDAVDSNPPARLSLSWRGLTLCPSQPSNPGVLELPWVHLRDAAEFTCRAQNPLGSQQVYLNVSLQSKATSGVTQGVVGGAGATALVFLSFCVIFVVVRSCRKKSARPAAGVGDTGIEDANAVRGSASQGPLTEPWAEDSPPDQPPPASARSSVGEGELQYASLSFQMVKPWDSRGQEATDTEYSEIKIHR

Trypanosoma cruzi = experiment: Trypanosoma cruzi phosphomannomutase and mannose-1-phosphate guanylyltransferase assay; format: functional; conditions: 10 µM
[5] = target: T2, Arginase-2, mitochondrial (Homo sapiens) (UniProt P78540); experiment: in vitro enzyme assay to detect the production of urea directly proportional to the activity of Arginase II; format: functional; conditions: 33.3 µM; further: in the data most compounds retested in dose-response had high values
T2 sequence (whole entry): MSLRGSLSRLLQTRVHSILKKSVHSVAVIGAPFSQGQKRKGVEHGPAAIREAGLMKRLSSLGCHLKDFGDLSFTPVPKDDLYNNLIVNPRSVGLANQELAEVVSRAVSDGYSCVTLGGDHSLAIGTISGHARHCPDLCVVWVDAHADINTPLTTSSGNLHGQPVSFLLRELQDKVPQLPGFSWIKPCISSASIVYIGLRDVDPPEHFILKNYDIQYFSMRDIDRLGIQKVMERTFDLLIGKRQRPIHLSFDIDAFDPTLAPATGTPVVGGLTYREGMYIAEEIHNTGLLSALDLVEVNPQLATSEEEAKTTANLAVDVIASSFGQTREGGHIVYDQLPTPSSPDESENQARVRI

[6] = target: T3, Proteasome subunit beta (Trypanosoma cruzi) (UniProt O96673); experiment: Trypanosoma cruzi proteasome chymotrypsin-like activity (TcProtChymo) assay.; further: in the data most compounds retested in dose-response had high values; format: functional; conditions: 9.37 µM
T3 sequence (whole entry): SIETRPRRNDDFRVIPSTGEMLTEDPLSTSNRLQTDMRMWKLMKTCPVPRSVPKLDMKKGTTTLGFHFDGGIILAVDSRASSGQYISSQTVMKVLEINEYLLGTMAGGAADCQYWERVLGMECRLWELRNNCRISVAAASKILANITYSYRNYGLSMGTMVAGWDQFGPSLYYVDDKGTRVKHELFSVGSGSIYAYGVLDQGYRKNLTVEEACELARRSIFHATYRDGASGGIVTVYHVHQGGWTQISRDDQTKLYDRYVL

Homo sapiens = species: Homo sapiens; experiment: To identify inhibition of the IFN signalling (Jak-Stat) pathway via expression of an eGFP reporter gene under the control of an IFN-stimulated response element (ISRE) containing MxA promoter.; format: functional; conditions: 30 µM
[7] = target: T4, Tyrosyl-tRNA synthetase, putative (Trypanosoma cruzi (strain CL Brener)) (UniProt Q4DSP6); experiment: Trypanosoma cruzi tyrosyl tRNA synthetase (TcYRS) _High Tyrosine SOP; format: functional; conditions: 30 µM; further: in the data most compounds retested in dose-response had high values
T4 sequence (whole entry): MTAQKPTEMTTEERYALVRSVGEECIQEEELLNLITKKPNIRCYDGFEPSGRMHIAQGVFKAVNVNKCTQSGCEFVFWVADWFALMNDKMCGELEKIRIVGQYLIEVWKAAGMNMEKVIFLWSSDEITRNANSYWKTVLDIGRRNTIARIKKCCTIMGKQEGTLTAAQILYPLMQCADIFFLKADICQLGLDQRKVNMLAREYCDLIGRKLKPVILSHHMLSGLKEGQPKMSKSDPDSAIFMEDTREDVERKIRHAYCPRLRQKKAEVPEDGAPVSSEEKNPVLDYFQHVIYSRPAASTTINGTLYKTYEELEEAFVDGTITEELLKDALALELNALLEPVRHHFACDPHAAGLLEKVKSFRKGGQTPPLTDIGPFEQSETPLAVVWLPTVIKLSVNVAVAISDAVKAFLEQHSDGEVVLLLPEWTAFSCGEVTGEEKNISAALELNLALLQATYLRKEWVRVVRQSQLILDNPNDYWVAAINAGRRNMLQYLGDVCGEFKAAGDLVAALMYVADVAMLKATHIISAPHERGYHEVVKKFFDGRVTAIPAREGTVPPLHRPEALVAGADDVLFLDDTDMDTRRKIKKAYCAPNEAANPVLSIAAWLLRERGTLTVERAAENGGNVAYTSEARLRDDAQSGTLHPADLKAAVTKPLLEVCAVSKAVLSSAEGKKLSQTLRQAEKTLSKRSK

[8] = target: T4, Tyrosyl-tRNA synthetase, putative (Trypanosoma cruzi (strain CL Brener)); experiment: Trypanosoma cruzi tyrosyl tRNA synthetase (TcYRS) SOP; format: functional; conditions: 30 µM
[9] = target: Chromo domain-containing protein 1 (Saccharomyces cerevisiae (strain ATCC 204508 / S288c) (Baker's yeast)) (UniProt P32657); experiment: ScCHD-1 Enzyme Inhibition Assay; format: functional; conditions: 30 µM; further: in the data most compounds retested in dose-response had high values
Sequence of Chromo domain-containing protein 1 (Saccharomyces cerevisiae (strain ATCC 204508 / S288c) (Baker's yeast)) (P32657 whole entry, the tested form may be a part): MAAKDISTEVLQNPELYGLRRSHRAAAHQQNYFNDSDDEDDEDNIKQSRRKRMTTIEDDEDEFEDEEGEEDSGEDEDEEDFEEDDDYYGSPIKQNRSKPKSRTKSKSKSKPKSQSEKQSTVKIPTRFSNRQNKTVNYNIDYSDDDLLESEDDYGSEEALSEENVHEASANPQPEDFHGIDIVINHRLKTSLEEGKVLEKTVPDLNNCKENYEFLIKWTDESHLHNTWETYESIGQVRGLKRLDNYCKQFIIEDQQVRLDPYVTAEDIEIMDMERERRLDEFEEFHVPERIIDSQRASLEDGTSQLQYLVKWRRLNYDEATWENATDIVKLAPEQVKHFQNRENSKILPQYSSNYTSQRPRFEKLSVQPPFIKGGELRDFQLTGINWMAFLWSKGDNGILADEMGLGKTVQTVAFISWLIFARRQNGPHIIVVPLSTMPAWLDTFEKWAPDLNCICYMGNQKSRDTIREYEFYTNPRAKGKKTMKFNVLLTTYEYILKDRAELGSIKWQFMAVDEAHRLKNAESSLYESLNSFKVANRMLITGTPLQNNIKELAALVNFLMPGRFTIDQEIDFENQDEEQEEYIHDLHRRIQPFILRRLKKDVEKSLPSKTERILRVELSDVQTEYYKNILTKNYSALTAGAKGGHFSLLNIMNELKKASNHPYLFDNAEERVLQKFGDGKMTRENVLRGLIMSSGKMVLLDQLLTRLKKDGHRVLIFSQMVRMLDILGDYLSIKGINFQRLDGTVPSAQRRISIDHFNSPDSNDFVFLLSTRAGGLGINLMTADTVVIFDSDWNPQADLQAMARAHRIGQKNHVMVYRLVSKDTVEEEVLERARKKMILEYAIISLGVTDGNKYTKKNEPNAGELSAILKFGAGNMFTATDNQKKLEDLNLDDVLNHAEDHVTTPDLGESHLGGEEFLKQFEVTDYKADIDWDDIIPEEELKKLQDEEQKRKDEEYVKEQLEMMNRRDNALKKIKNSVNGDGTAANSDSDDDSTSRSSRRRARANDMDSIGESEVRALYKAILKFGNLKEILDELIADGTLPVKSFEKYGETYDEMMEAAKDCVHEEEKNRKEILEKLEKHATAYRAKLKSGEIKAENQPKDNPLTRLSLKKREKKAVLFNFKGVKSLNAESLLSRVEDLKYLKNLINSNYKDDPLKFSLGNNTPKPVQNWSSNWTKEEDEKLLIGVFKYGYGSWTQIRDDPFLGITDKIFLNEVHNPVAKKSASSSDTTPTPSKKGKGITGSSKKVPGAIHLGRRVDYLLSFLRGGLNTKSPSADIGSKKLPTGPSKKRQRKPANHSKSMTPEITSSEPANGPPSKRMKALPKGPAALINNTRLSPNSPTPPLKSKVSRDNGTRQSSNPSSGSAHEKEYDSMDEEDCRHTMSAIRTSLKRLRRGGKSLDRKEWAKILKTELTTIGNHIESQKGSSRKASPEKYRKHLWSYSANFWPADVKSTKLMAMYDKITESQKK

Row | SMILES | Percent Effect [1] | Percent Effect [2] | Percent Effect [3] | Percent Effect [4] | Percent Effect (Trypanosoma cruzi) | Percent Effect [5] | Percent Effect [6] | Percent Effect (Homo sapiens) | Percent Effect [7] | Percent Effect [8] | Percent Effect [9]
1 | CC(NCc1ccc(F)cc1)c1ccc(OCC(=O)NC2CC2)cc1 (stereo not given) | -1.43% | 6.33% | 9.48% | -4.28% | -6.26% | -7.1% | 18% | 17% | 1.04% | 2.53% | -17.3%
2 | O=C(c1cccnc1)N1CCc2ncnc(C3CCOC3)c2CC1 (stereo not given) | 0.619% | 10.7% | 5.98% | -10.8% | -5.71% | 3.5% | 10.8% | 2.86% | 4.25% | 11.5% | 3.31%
3 | Cc1n[nH]c(C)c1NC(=O)CN1CCCC(CNC(=O)C(C)(C)C)C1 (stereo not given) | -2.53% | 2.63% | 0.454% | 5.58% | -0.188% | 2.68% | 8.19% | 21.7% | -1.47% | -2.44% | 0.796%
4 | CCOc1ccc(N2CCCN=C2NC(=O)c2cccc(Cl)c2)cc1 | -0.891% | 5.2% | 1.42% | 2.2% | -4.62% | -13.8% | 14.6% | 1.55% | 3.23% | 13.6% | 0.903%
5 | Cc1ccc(C)c(NC(=O)c2n[nH]c(-n3cnnc3)n2)c1 | -1.59% | 6.67% | 0.649% | 8.26% | 2.75% | -2.64% | 9.24% | 18.5% | 6.35% | 10.3% | -4%
6 | O=C(Nc1ccccc1)C1CN(CC2CC2)CC12CCOCC2 (stereo not given) | -1.55% | 5.33% | 7.28% | -3.04% | -0.579% | -8.42% | 10.4% | -0.536% | -3.12% | -10% | -4.82%
7 | NC(=O)C1CCCN(C(=O)c2cnc3c(cnn3C3CCCC3)c2)C1 (stereo not given) | -8.82% | 15.2% | -8.15% | 18.9% | 12.8% | -3.04% | 3.19% | 19.3% | 6.4% | 24.1% | -11.1%
8 | CC(O)CN1CCC(CNCc2cccc(Br)c2)CC1 (stereo not given) | -6.33% | 5.41% | -21.1% | 11.5% | -4.25% | -5.61% | -0.721% | 11.2% | 2.46% | -1.24% | 4.26%
9 | O=C(CCC1CCCO1)NCc1ccnc(-n2cccn2)c1 (stereo not given) | -7.06% | 13.2% | 2.95% | -9.63% | -7.38% | -1.44% | 5.33% | 10.6% | 0.493% | 11.1% | -5.06%
10 | Cn1cc(CNC2CCCN(Cc3noc(C4CC4)n3)C2)cn1 (stereo not given) | -1.45% | 13.2% | 1.88% | -6.33% | -4.51% | 5.75% | 18.7% | 28.1% | 2.45% | 12.2% | -11.8%
11 | COc1ccnc(N2CCN(CC(=O)N3CCOCC3)CC2)n1 | -3.7% | 18.4% | 3.44% | -1.28% | -0.28% | -5.04% | 8.54% | -2.03% | 8.37% | 18.5% | -6.56%
12 | CC(C)(C)C(=O)N1CCC2(COCc3cnc(N4CCOCC4)nc32)C1 (stereo not given) | -4.89% | 4% | 3.79% | 6.02% | -2.36% | -7.57% | 9.06% | -1.15% | 2.12% | 2.56% | -1.68%
13 | O=C(CC1CC1)NCc1cn2c(n1)CN(C(=O)c1cccnc1)CC2 | -2.41% | 8% | 8.62% | 2.88% | -7.28% | 1.17% | 2.73% | 9.61% | 0% | 8.97% | 3.52%
14 | Cc1cc(NC(=O)CCN2CCCC2Cn2cncn2)no1 (stereo not given) | -6.97% | 8.86% | 1.01% | 2.13% | -0.718% | -2.8% | 14.9% | 2.3% | 4.17% | 10.1% | -27.3%
15 | O=C(c1cccs1)N1CCC(Cn2nc(-c3ccco3)ccc2=O)CC1 | 0.0559% | 6.76% | 15.8% | 0.867% | -6.92% | 3.02% | 26.8% | 13.6% | 10.8% | 14.3% | 1.29%
16 | O=C(Cn1nc2c(cc1=O)CSCC2)NC(Cc1ccccc1)C(=O)O (stereo not given) | -6.43% | 20% | -8.36% | 1.5% | 7.47% | 89.3% | 15% | 7.8% | -2.12% | 15.4% | -19%
17 | COc1cc(CNC2CCc3nc(C)nn3C2)cc2c1OCCO2 (stereo not given) | -2.1% | 7.89% | -9.24% | 6.01% | 5.51% | 5.04% | 2.62% | -11.3% | 2.46% | 11.1% | -1.5%
18 | Cc1nc(C)n(C2CCCN(C(=O)c3csc(C(C)C)n3)C2)n1 (stereo not given) | -5.33% | 29.7% | -10.5% | 12.2% | 8.4% | -10.4% | 8.83% | 14.5% | 8.37% | 28.4% | -17.4%
19 | Cn1cc(CN2CC[C@H]3O[C@H](C(=O)NCc4ccco4)CC[C@H]32)cn1 | -0.286% | 5.33% | -3.22% | -1.09% | -7.14% | -53.2% | 6.67% | -2.52% | 1.04% | 12.5% | -5.84%
20 | N#Cc1cccc(CS(=O)(=O)NCCC(O)c2ccccc2)c1 (stereo not given) | 13% | 5.33% | -6.17% | 7.18% | 4.77% | 15.1% | 16.2% | 3.01% | 4.92% | 16.1% | -6.38%
